GPR151 activ – activates the human receptor GPR151. activation, % at 11.2 µM. Q8TDV0. AID 1508602. PathHunter beta-arrestin GPR151 cells, luminescence. actives 1% (n = 650,000); in the data active = activation above about 4.9%;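 also: 0% = median of compound wells and 100% = cells with positive control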
Target sequence (Q8TDV0 whole entry, looked up): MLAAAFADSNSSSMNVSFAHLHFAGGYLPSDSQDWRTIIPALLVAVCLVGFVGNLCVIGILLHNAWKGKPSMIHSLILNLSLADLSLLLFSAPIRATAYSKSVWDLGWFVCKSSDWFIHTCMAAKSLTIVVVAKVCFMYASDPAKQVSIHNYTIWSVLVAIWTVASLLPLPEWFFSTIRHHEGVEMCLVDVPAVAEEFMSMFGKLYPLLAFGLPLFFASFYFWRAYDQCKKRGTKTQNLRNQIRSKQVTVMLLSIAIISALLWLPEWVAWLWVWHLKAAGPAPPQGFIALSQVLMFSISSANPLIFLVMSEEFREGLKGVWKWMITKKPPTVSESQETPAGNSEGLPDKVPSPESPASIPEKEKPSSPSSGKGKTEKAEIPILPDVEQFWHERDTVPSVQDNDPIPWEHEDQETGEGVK
TEAD-YAP inh – TEAD-YAP interaction inhibition; HEK-TIYL cells, TEAD-Gal4/YAP UAS-luciferase luminescence; inhibition, % at 9.12 µM; actives 1.4% (n = 640,000); in the data active = inhibition above about 32%;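 also: 0% = median of test compound wells and 100% = reference inhibitor wells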
FBW7 activator – activators of human E3 ligase FBW7; Q969H0; AlphaScreen FBW7–phospho-cyclin E peptide binding, activator screen; normalized activity (activation), % at 26.1 µM; actives 0.13% (n = 650,000); AID 1259310; in the data active = normalized activity above about 1.9%;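 also: purified mutant Fbw7 with reduced substrate affinity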
MITF primary – inhibitors of human MITF | actives 0.91% (n = 650,000) | AlphaScreen MITF homodimerization, bead proximity signal | O75030 | inhibition, % at 2.6 µM; in the data active = inhibition above about 50%;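 also: 0% = vehicle wells with protein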
MITF inh conf – confirmation of human MITF inhibitors. shares compounds with MITF primary. AlphaScreen MITF homodimerization, biotin/His-MITF beads. inhibition, % at 2.6 µM. actives 16% (n = 4,700). AID 1259372;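 active = inhibition above a cutoff derived from the DMSO control wells, cut at about 28% in these data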;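 also: 0% = MITF dimer wells with DMSO only; inhibitors lower the bead chemiluminescence by keeping MITF from dimerizing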
AS interf DR – AlphaScreen optical interference, dose response counter-screen; shares compounds with MITF primary; AlphaScreen optical interference counterscreen, cell-free; IC50, µM; actives 6% (n = 480); AID 1259373; call rule not given here
AS interf ctr – optically interferes with AlphaScreen signal. shares compounds with MITF primary. LysRS AlphaScreen counterscreen, signal interference, triplicate. inhibition, % at 2.6 µM. actives 7.6% (n = 4,700). AID 1259376;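 active = inhibition above a cutoff derived from the DMSO control wells, cut at about 30% in these data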
Active calls of the source: *. In the library only some 3.4% were active in any assay of this set; here they are far more common.

What do the screens show for `Fc1ccc(CN2CCN(Cc3ccncc3)CC2)cc1`?
GPR151 activ: -1.3; TEAD-YAP inh: 14.0; FBW7 activator: 0.9; MITF primary: 82.6*; MITF inh conf: 5.8; AS interf ctr: 8.9

Results for CCOC(=O)CN(C)Cc1ccccc1Br ?
GPR151 activ: -0.6; TEAD-YAP inh: 11.9; FBW7 activator: -0.1; MITF primary: 58.7*; MITF inh conf: -16.2; AS interf ctr: -4.0

What do the screens show for `CCOc1ccc(CN2CCN(S(=O)(=O)CC)CC2)cc1OC`?
GPR151 activ: -0.9; TEAD-YAP inh: -4.7; FBW7 activator: -0.1; MITF primary: 36.9

How did O=c1[nH]c(/C=C/c2ccco2)nc(O)c1[N+](=O)[O-] do in these assays?
GPR151 activ: 0.1; TEAD-YAP inh: 2.4; FBW7 activator: -0.7; MITF primary: 83.3*; MITF inh conf: 67.0*; AS interf DR: >6.48; AS interf ctr: -6.6

Results for CN(C)CCCN(CCCN(C)C)CC(c1ccccc1)c1ccccc1 ?
GPR151 activ: 0.5; TEAD-YAP inh: 9.2; FBW7 activator: 0.7; MITF primary: 54.6*; MITF inh conf: -3.8; AS interf ctr: 0.4

Results for CN1CCN(Cc2cc(Br)c(O)c3ncccc23)CC1 ?
GPR151 activ: -0.6; TEAD-YAP inh: 83.8*; FBW7 activator: -1.0; MITF primary: 104.8*; MITF inh conf: 112.9*; AS interf ctr: 100.6*

How did CCOc1ccccc1NS(=O)(=O)c1ccc2c(c1)OCCCO2 do in these assays?
GPR151 activ: 2.3; TEAD-YAP inh: -0.1; FBW7 activator: 0.0; MITF primary: 57.0*; MITF inh conf: -4.8; AS interf ctr: -5.5

Results for CC(C)N(CCC#N)S(=O)(=O)c1cccc2nsnc12 ?
GPR151 activ: -1.0; TEAD-YAP inh: 7.4; FBW7 activator: 0.0; MITF primary: -4.0

Results for COC(=O)C1=C(C)Nc2nnnn2C1c1ccc(OC)cc1 (configuration not stated) ?
GPR151 activ: -0.9; TEAD-YAP inh: 4.2; FBW7 activator: 0.8; MITF primary: 8.3

Results for O=C(Nc1nc(-c2c[nH]c3ccccc23)cs1)C1CCCC1 ?
GPR151 activ: -1.4; TEAD-YAP inh: -56.2; FBW7 activator: 0.1; MITF primary: -0.8

How did O=C(Nc1c2c(nn1-c1ccc(Cl)cc1)CS(=O)(=O)C2)C1(c2ccc(Cl)cc2)CCCC1 do in these assays?
GPR151 activ: 0.1; TEAD-YAP inh: -8.7; FBW7 activator: 0.2; MITF primary: 12.1

Results for O=S(=O)(c1ccccc1C(F)(F)F)N1CCC(c2nc3ccccc3[nH]2)CC1 ?
GPR151 activ: 1.0; TEAD-YAP inh: -8.7; FBW7 activator: -1.5; MITF primary: 72.8*; MITF inh conf: 78.4*; AS interf DR: >6.48; AS interf ctr: 16.2

How did COCCOC(=O)C1=C(C)NC(=O)CC1c1ccccc1Br (configuration not stated) do in these assays?
GPR151 activ: 1.6; TEAD-YAP inh: -2.8; FBW7 activator: -0.1; MITF primary: -1.1

Results for O=C1CCCN1CCCNc1cc(Cl)ncn1 ?
GPR151 activ: 0.0; TEAD-YAP inh: 5.2; FBW7 activator: 0.1; MITF primary: 8.9

Results for COC(=O)C1Sc2[nH]c(=O)sc2C(c2ccc(OC)cc2)C1C(=O)OC (configuration not stated) ?
GPR151 activ: 1.5; TEAD-YAP inh: -2.4; FBW7 activator: 0.4; MITF primary: 51.5*; MITF inh conf: -3.1; AS interf ctr: -1.9

What do the screens show for `NC(=O)CC12CC3CC(CC(C3)C1)C2`?
GPR151 activ: -0.7; TEAD-YAP inh: -4.3; FBW7 activator: 0.0; MITF primary: -3.8

Results for O=C(NCCCN1CCCC1=O)c1ccnc(N2CCN(c3ccccn3)CC2)c1 ?
GPR151 activ: 4.8; TEAD-YAP inh: 2.2; FBW7 activator: 0.8; MITF primary: 5.1

Results for O=C1C2C3C=CC(C3)C2C(=O)N1c1ccc(Oc2ccccc2)cc1 (configuration not stated) ?
GPR151 activ: 1.0; TEAD-YAP inh: -2.5; FBW7 activator: 0.0; MITF primary: 5.5

How did O=C(/C=C/c1ccccc1)NCc1ccc(Cl)cc1 do in these assays?
GPR151 activ: 0.1; TEAD-YAP inh: -2.3; FBW7 activator: 0.2; MITF primary: 52.0*; MITF inh conf: 3.9; AS interf ctr: -1.9

Results for CC(C)CC(C(=O)NC1CCCC1)N1Cc2ccccc2C1=O (configuration not stated) ?
GPR151 activ: 0.0; TEAD-YAP inh: -1.5; FBW7 activator: 0.1; MITF primary: -7.5

Results for CCOC(=O)c1c(NC(=O)c2ccccc2F)sc(C(=O)Nc2cccc([N+](=O)[O-])c2)c1C ?
GPR151 activ: -1.6; TEAD-YAP inh: -5.0; FBW7 activator: -0.4; MITF primary: -9.6

What do the screens show for `Nc1c(C(=O)c2cccs2)sc2nc3c(c(-c4ccc(Cl)cc4)c12)CCCC3`?
GPR151 activ: 0.3; TEAD-YAP inh: 8.4; FBW7 activator: 0.0; MITF primary: 14.2

What do the screens show for `CN1CCN(CCCCN2C(=O)c3ccccc3C2=O)CC1`?
GPR151 activ: 0.1; TEAD-YAP inh: 1.9; FBW7 activator: 0.1; MITF primary: 86.6*; MITF inh conf: 11.7; AS interf ctr: -0.1

Results for O=C(Nc1cc2ccccc2oc1=O)c1ccc(Cl)cc1 ?
GPR151 activ: -0.7; TEAD-YAP inh: -40.9; FBW7 activator: 0.0; MITF primary: -1.4

Results for O=C(c1cccc(Cl)c1)N1CCNCC1 ?
GPR151 activ: -1.2; TEAD-YAP inh: 0.9; FBW7 activator: 0.1; MITF primary: -1.0

What do the screens show for `C/C(=N\NC(=O)CC1=NNC(=O)C1)c1ccco1`?
GPR151 activ: -0.5; TEAD-YAP inh: -1.4; FBW7 activator: -0.5; MITF primary: 51.2*; MITF inh conf: 35.7*; AS interf DR: >6.48; AS interf ctr: -2.5

What do the screens show for `O=C(c1ccccc1F)N1CCN(Cc2ccccc2Br)CC1`?
GPR151 activ: -0.3; TEAD-YAP inh: 1.1; FBW7 activator: -0.1; MITF primary: 54.1*; MITF inh conf: 9.1; AS interf ctr: 13.5

Results for c1ccc(CN2CCCC3(CCCN(Cc4ccccc4)C3)C2)cc1 ?
GPR151 activ: 0.2; TEAD-YAP inh: -6.0; FBW7 activator: 0.0; MITF primary: -1.2

How did CC(O)CC(=O)NNC(=S)Nc1ccc(Cl)c(Cl)c1 (configuration not stated) do in these assays?
GPR151 activ: 0.0; TEAD-YAP inh: 2.7; FBW7 activator: 0.0; MITF primary: -0.6

How did C=CCNc1nc(-c2ccccn2)nnc1-c1ccccc1 do in these assays?
GPR151 activ: 2.8; TEAD-YAP inh: -4.9; FBW7 activator: -0.5; MITF primary: 70.3*; MITF inh conf: 68.7*; AS interf ctr: 99.7*
